Assay outcomes deposited in PubChem BioAssay by several laboratories.
PERK inhibitor: inhibitors of human PERK kinase; CHO PERK-DD fusion, SEAP luminescence translation reporter; inhibition, % at 5.6 µM; 220,000 tested, 0.17% active; AID 1416;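 active means inhibition above the mean inhibition of all tested compounds plus 3 SD, set separately per screening campaign, cut at about 2.9% in these data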;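 further: PERK kinase domain activated by AP20187 dimerizer at 100 nM; 0% = DMSO with dimerizer and 100% = rapamycin at 8.4 µM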
GRK2 aptamer HTS: inhibitors of human GRK2 displacing RNA aptamer; 330,000 tested, 0.59% active; AID 488847; bead flow cytometry, FAM-aptamer displacement from GRK2; P25098; inhibition of aptamer binding, % at 10 µM;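 active means inhibition of aptamer binding above 40%, roughly 3 SD of noise, on plates passing a quality check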;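 further: median bead fluorescence of bound FAM aptamer so fluorescent compounds give negative values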
Target sequence (P25098 whole entry, looked up): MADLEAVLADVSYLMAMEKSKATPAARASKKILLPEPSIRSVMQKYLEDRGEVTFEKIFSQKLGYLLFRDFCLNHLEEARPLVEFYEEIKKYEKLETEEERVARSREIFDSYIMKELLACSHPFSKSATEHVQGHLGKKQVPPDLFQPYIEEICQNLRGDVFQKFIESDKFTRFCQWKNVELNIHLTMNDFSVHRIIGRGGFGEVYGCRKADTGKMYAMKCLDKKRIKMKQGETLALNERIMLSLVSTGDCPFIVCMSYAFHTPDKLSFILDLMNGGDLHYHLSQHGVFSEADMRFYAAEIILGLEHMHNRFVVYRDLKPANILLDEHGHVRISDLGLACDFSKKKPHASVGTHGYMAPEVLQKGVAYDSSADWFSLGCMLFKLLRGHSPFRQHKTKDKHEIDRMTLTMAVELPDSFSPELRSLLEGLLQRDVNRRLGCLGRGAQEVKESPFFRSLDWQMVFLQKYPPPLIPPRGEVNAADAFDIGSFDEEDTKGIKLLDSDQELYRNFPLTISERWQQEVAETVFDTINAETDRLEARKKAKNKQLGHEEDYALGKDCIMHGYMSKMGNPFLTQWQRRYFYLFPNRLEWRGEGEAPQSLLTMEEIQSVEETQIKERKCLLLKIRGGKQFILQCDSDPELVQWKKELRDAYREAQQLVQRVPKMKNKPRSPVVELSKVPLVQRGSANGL
eIF4H FP inh: inhibitors of RNA binding by human eIF4H | 290,000 tested, 0.94% active | Q15056 | inhibition, % at 35 µM | eIF4H fluorescence polarization binding assay;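 further: calls also rest on retests at 20 µM and on dose response follow-up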
PABP FP inh: PABP-poly(A) binding inhibition. P11940. PABP-poly(A) RNA binding, fluorescence polarization. inhibition, % at 35 µM. 290,000 tested, 1% active;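 further: calls also rest on retests at 20 µM and on dose response follow-up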
MLLE-PAM2 inh: inhibitors of microRNA-mediated deadenylation, human PABP1 MLLE binding; P11940; GST-MLLE / FITC-PAM2 fluorescence polarization; inhibition, % at 20 µM; 360,000 tested, 0.36% active; AID 588489; in the data active means inhibition above about 35%, passing the limit was not always enough;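 further: plate controls were DMSO wells with GST-MLLE for no effect and wells lacking GST-MLLE protein for full effect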
Starred values were filed as active, the others as inactive. This is a sample that favours compounds with a hit; in the whole collection about 1.9% have one here. Unless noted, how the calls were made is not given here.

Screening O=C(c1ccc(S(=O)(=O)N2CCCC2)cc1)N1CCCCC1 returned GRK2 aptamer HTS 0 and MLLE-PAM2 inh -8.
`CC(C(=O)NC1C(=O)N2C(C(=O)O)=C(CSc3nnnn3C)CSC12)n1cc(Cl)cn1` (stereo not given) gave PERK inhibitor 1, GRK2 aptamer HTS 16, eIF4H FP inh 7, PABP FP inh -5 and MLLE-PAM2 inh 43*.
Screening O=C(CSC1=NCCS1)Nc1nc2ccccc2s1 returned PERK inhibitor 0, GRK2 aptamer HTS 0, eIF4H FP inh -10, PABP FP inh -7 and MLLE-PAM2 inh 42*.
For N#CCCn1cc(/C=N/O)c(-c2ccccc2)n1 the results were PERK inhibitor 0, GRK2 aptamer HTS 1, eIF4H FP inh 1, PABP FP inh 8 and MLLE-PAM2 inh 2.
`Cc1cc(C(=O)Nc2sc(C)c(C)c2C#N)no1` gave PERK inhibitor 1, GRK2 aptamer HTS 0, eIF4H FP inh 11, PABP FP inh 29 and MLLE-PAM2 inh 21.
Screening O=C(NC1CCCCCC1)C(=S)NCc1ccccc1 returned PERK inhibitor 1, GRK2 aptamer HTS 0, eIF4H FP inh -2, PABP FP inh -1 and MLLE-PAM2 inh 24.
For Cc1c(C(C)(C)C)c(C=S)n2ccccc12 the results were PERK inhibitor 0, GRK2 aptamer HTS 2, eIF4H FP inh 77*, PABP FP inh 111* and MLLE-PAM2 inh 29.
C(=C\c1ccco1)/C=N/n1cnnc1 was read as PERK inhibitor 1, GRK2 aptamer HTS 3, eIF4H FP inh 93*, PABP FP inh 72* and MLLE-PAM2 inh -1.
CC1(OC(=O)CCc2ccccc2)C(=O)C=C2C=C(c3ccc(C#N)cc3)N(C3CCCCC3)C=C2C1=O (stereo not given) was read as GRK2 aptamer HTS 7, eIF4H FP inh 52, PABP FP inh 37* and MLLE-PAM2 inh 6.
`CCN(CC)c1ccc(/C=N/OCC(=O)Nc2cccc(C)c2)cc1` gave PERK inhibitor 0, GRK2 aptamer HTS 0, eIF4H FP inh 84, PABP FP inh -15 and MLLE-PAM2 inh -77.
Screening CCOCCCn1c(=N)c(C(N)=S)cc2c(=O)n3cccc(C)c3nc21 returned PERK inhibitor -2, GRK2 aptamer HTS 15, eIF4H FP inh 87*, PABP FP inh 78* and MLLE-PAM2 inh 15.
`COc1ccc(OC)c(NC(=O)C2CCN(S(=O)(=O)c3ccc4c(c3)CC(C)N4C(C)=O)CC2)c1` (stereo not given) gave GRK2 aptamer HTS 0, eIF4H FP inh -11, PABP FP inh 8 and MLLE-PAM2 inh -14.
For NC(=O)C1CCCNC1 (stereo not given) the results were GRK2 aptamer HTS 2, eIF4H FP inh 79*, PABP FP inh 66* and MLLE-PAM2 inh -2.
CC(=O)Nc1ccc(C(=S)NCC2(N(C)C)CCCCC2)cc1 was read as PERK inhibitor 0, GRK2 aptamer HTS 0, eIF4H FP inh active, PABP FP inh 81* and MLLE-PAM2 inh 13.
`O=C(Nc1ccc(-n2nncc2-c2ccco2)cc1)c1cc2ccccc2oc1=O` gave PERK inhibitor 0, GRK2 aptamer HTS 4, eIF4H FP inh 61*, PABP FP inh 7 and MLLE-PAM2 inh -3.
For N#Cc1ccccc1S(=O)(=O)N1CCN(Cc2cccs2)CC1 the results were MLLE-PAM2 inh 5.
`COc1cccc(/C=C2\SC(=S)N(CCCC(=O)NC3=NCCS3)C2=O)c1` gave GRK2 aptamer HTS 0, eIF4H FP inh 80, PABP FP inh 23* and MLLE-PAM2 inh 1.
`O=C(Nc1cccc(F)c1)c1c(O)c2cccc3c2n(c1=O)CCC3` gave PERK inhibitor 0, GRK2 aptamer HTS 78*, eIF4H FP inh -9 and PABP FP inh -9.
Screening Cc1cc(C)n(CC2CC(=O)N(c3ccc(C)c(Cl)c3)C2=O)n1 (stereo not given) returned PERK inhibitor -1, GRK2 aptamer HTS 0, eIF4H FP inh inconclusive, PABP FP inh 100* and MLLE-PAM2 inh 13.
COCCCNC(=O)/C(C#N)=c1\s/c(=C\c2ccccc2OC(F)F)c(=O)n1CCCOC was read as PERK inhibitor 0, GRK2 aptamer HTS 0, eIF4H FP inh 55*, PABP FP inh 10 and MLLE-PAM2 inh -8.
N#CC1=C(S)N(c2ccc(F)cc2)C(c2ccco2)NC1=O (stereo not given) was read as PERK inhibitor 1, GRK2 aptamer HTS 0, eIF4H FP inh -9, PABP FP inh -8 and MLLE-PAM2 inh 12.
For Cc1cc(C)c(Nc2cc(S(=O)(=O)O)c(N)c3c2C(=O)c2ccccc2C3=O)c(C)c1 the results were PERK inhibitor 0, GRK2 aptamer HTS 1, eIF4H FP inh 92, PABP FP inh active and MLLE-PAM2 inh 15.
Screening COC(=O)c1cc(=O)n(Cc2ccc3c(c2)OCO3)c(=Nc2ccc(F)c(Cl)c2)s1 returned PERK inhibitor 2.9*, GRK2 aptamer HTS 0, eIF4H FP inh 2, PABP FP inh 4 and MLLE-PAM2 inh 2.
N#CCCn1cc(/C=N/NC(N)=S)c(-c2ccc(-c3ccccc3)cc2)n1 was read as PERK inhibitor 0, GRK2 aptamer HTS 0, eIF4H FP inh 1.9*, PABP FP inh 86 and MLLE-PAM2 inh -35.
`Cc1ccc(C(=O)OCc2nc3ccsc3c(=O)[nH]2)o1` gave GRK2 aptamer HTS 2 and MLLE-PAM2 inh 6.
Cc1cc(NC(=O)CSC2=NCCS2)no1 was read as PERK inhibitor 1, GRK2 aptamer HTS 2, eIF4H FP inh -12, PABP FP inh -3 and MLLE-PAM2 inh 44*.
`Cc1ccc(NC(=S)NCc2ccccc2)cc1[N+](=O)[O-]` gave PERK inhibitor 1, GRK2 aptamer HTS 8, eIF4H FP inh 3, PABP FP inh -1 and MLLE-PAM2 inh -5.
Screening CCOc1ccc2nc3cc(N=Nc4ccc(N)nc4N)ccc3c(N)c2c1 returned MLLE-PAM2 inh 82*.
Screening Cc1ccc2c(c1)c(C)cc(=O)n2CCC(=O)O returned PERK inhibitor 0, GRK2 aptamer HTS 19, eIF4H FP inh 88*, PABP FP inh 10 and MLLE-PAM2 inh 8.
`O=C(O)c1cccc(-n2cccc2C=C2C(=O)c3ccccc3C2=O)c1` gave PERK inhibitor 1, GRK2 aptamer HTS 10, eIF4H FP inh 61, PABP FP inh -4 and MLLE-PAM2 inh 10.
For CCn1c(C)nc2cc(S(=O)(=O)C(F)F)ccc21 the results were PERK inhibitor 0, GRK2 aptamer HTS 2, eIF4H FP inh -4, PABP FP inh -4 and MLLE-PAM2 inh -6.
Cc1ccc(C2CC(=O)Oc3cc(O)ccc32)cc1 (stereo not given) was read as PERK inhibitor 0, GRK2 aptamer HTS 2, eIF4H FP inh 50*, PABP FP inh 4.5* and MLLE-PAM2 inh 7.
For CN1CC=C2C(C#N)=C(N)C(C#N)(C#N)[C@H](c3cccc(Cl)c3)C2C1 (stereo not given in full) the results were PERK inhibitor 1, GRK2 aptamer HTS 0, eIF4H FP inh inconclusive, PABP FP inh inconclusive and MLLE-PAM2 inh 87.
Screening OC(c1ccc(Cl)c(Cl)c1)c1ncc(-c2ccccc2Cl)[nH]1 (stereo not given) returned MLLE-PAM2 inh 10.
